Out of some 5,500 compounds screened, about 2,000 (36%) were called active. Roughly 18% stayed inconclusive and do not appear here. Cut-off read from the data, not from the text of the source: active = normalized growth mostly below about 0.91 (no sharp cut-off); inconclusive = no clear call, values can overlap the other calls; inactive = mostly above about 0.92. Some of the results follow.
Assay: chemical genetic growth profiling, strain panel (AID 1159580);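 note: tested at 20 µM; growth read once vehicle control cultures reached saturation at 30 °C; 1 = growth at the plate median or of vehicle wells; lower values mean less growth of the strain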
Settings: S. cerevisiae deletion strains, growth OD

Measured: normalized growth

CC(=O)Oc1c(-c2ccccc2)oc2c(CC=C(C)C)c3c(c(OC(C)=O)c2c1=O)C=CC(C)(C)O3
active: locus YKL190W, strain CNB1, hits give low values 0.906 | locus YKR001C, strain vps1, hits give low values 1.21 [resistant] | locus YKR091W, strain srl3, hits give low values 1.14 [resistant] | locus YLL026W, hits give low values 1.07 [resistant] | locus YLL041C, strain sdh2, hits give low values 1.09 [resistant] | locus YLR058C, strain SHM2, hits give low values 0.891 | locus YLR384C, strain iki3, hits give low values 1.1 [resistant] | locus YLR418C, strain cdc73, hits give low values 1.17 [resistant] | locus YML016C, strain PPZ1, hits give low values 0.874 | locus YML032C, strain rad52, hits give low values 1.14 [resistant] | locus YML124C, strain tub3, hits give low values 1.07 [resistant] | locus YMR078C, strain ctf18, hits give low values 1.14 [resistant] | locus YMR129W, hits give low values 1.12 [resistant] | locus YOL147C, strain pex11, hits give low values 1.09 [resistant] | locus YOR061W, strain CKA2, hits give low values 0.782 | locus YOR070C, strain gyp1, hits give low values 1.16 [resistant] | locus YOR136W, strain idh2, hits give low values 1.11 [resistant] | locus YOR144C, strain elg1, hits give low values 1.08 [resistant] | locus YPL240C, strain hsp82, hits give low values 1.1 [resistant] | locus YPR141C, strain kar3, hits give low values 1.09 [resistant] | locus YPR163C, strain tif3, hits give low values 1.14 [resistant]
inactive: locus YJL168C, strain set2, hits give low values 1.03 | locus YJL187C, strain SWE1 (second series), hits give low values 0.885 | locus YJL187C, strain SWE1, hits give low values 1.05 | locus YKL009W, strain mrt4, hits give low values 1.04 | locus YKL068W, hits give low values 1.01 | locus YKL085W, strain MDH1 (second series), hits give low values 1 | locus YKL085W, strain MDH1, hits give low values 1 | locus YKL160W, strain elf1, hits give low values 1 | locus YKR026C, strain gcn3, hits give low values 1 | locus YLL001W, strain dnm1, hits give low values 0.976 | locus YLR027C, strain aat2, hits give low values 1.03 | locus YLR039C, strain RIC1, hits give low values 0.891 | locus YLR102C, strain apc9, hits give low values 1.06 | locus YLR221C, strain rsa3, hits give low values 1.04 | locus YLR258W, strain gsy2, hits give low values 1.03 | locus YLR262C, strain YPT6 (second series), hits give low values 1.02 | locus YLR262C, strain YPT6, hits give low values 0.874 | locus YLR268W, strain sec22, hits give low values 1.05 | locus YLR320W, strain mms22, hits give low values 0.999 | locus YLR330W, strain CHS5, hits give low values 0.924 | locus YLR342W, strain FKS1, hits give low values 1.05 | locus YLR357W, strain rsc2, hits give low values 0.992 | locus YLR370C, strain arc18, hits give low values 1.01 | locus YLR371W, strain rom2, hits give low values 1.01 | locus YML120C, strain ndi1, hits give low values 1.07 | locus YMR058W, strain fet3, hits give low values 1.02 | locus YMR125W, strain sto1, hits give low values 1.02 | locus YMR205C, strain PFK2, hits give low values 1.01 | locus YMR223W, strain ubp8, hits give low values 1.05 | locus YMR231W, strain pep5, hits give low values 1 | locus YMR307W, strain GAS1, hits give low values 0.818 | locus YNL067W, strain RPL9B, hits give low values 0.988 | locus YNL071W, strain lat1, hits give low values 1.02 | locus YNL209W, strain ssb2, hits give low values 1.05 | locus YNL233W, strain BNI4, hits give low values 0.915 | locus YNL248C, strain rpa49, hits give low values 0.984 | locus YNL250W, strain rad50, hits give low values 1.03 | locus YNL271C, strain bni1, hits give low values 1.04 | locus YNL298W, strain CLA4, hits give low values 1.04 | locus YNL307C, strain MCK1, hits give low values 1.03 | locus YNL322C, strain KRE1 (second series), hits give low values 1.05 | locus YNR049C, strain mso1, hits give low values 1.01 | locus YNR052C, strain pop2, hits give low values 1.07 | locus YOL012C, strain htz1 0.869 | locus YOR001W, strain rrp6, hits give low values 1.01 | locus YOR069W, strain VPS5, hits give low values 0.935 | locus YOR080W, strain dia2, hits give low values 1.03 | locus YOR083W, strain WHI5, hits give low values 1.06 | locus YOR106W, strain vam3, hits give low values 1.08 | locus YOR184W, strain ser1, hits give low values 1.07 | locus YOR265W, strain rbl2, hits give low values 1.05 | locus YOR270C, strain vph1, hits give low values 0.972 | locus YOR290C, strain snf2, hits give low values 1.03 | locus YOR316C, strain cot1, hits give low values 1.07 | locus YPL051W, strain arl3, hits give low values 0.976 | locus YPL078C, strain atp4, hits give low values 1.03 | locus YPL106C, strain sse1, hits give low values 1.02 | locus YPR119W, strain clb2, hits give low values 1.05 | locus YPR167C, strain met16, hits give low values 1 | strain wtn01, hits give low values 1.03

Reference: PubChem BioAssay AID1159580 (chemical genetic matrix, 2015)
